The values below come from PubChem BioAssay AID1209 (Sanford-Burnham Center for Chemical Genomics, 2008).

About 810 (0.43%) of roughly 190,000 compounds were called active. For the sample, actives were picked, then their nearest neighbours and some compounds at random. Unmarked numbers belong to inactive results. Cut-off read from the data, not from the text of the source: active = inhibition above about 50%; inactive = the rest.

This assay deals with Mannose-6-phosphate isomerase (Homo sapiens) (UniProt P34949). The assay is described as follows: MPI enzyme activity inhibition – biochemical, fluorescence intensity, coupled assay, primary screen (AID 1209).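 Note: plate controls were DMSO vehicle for no effect and wells lacking substrate for full effect.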 Conditions: purified PMI enzyme, at 20 µM, active compounds read high.
Mannose-6-phosphate isomerase (Homo sapiens), sequence (P34949 whole entry, looked up): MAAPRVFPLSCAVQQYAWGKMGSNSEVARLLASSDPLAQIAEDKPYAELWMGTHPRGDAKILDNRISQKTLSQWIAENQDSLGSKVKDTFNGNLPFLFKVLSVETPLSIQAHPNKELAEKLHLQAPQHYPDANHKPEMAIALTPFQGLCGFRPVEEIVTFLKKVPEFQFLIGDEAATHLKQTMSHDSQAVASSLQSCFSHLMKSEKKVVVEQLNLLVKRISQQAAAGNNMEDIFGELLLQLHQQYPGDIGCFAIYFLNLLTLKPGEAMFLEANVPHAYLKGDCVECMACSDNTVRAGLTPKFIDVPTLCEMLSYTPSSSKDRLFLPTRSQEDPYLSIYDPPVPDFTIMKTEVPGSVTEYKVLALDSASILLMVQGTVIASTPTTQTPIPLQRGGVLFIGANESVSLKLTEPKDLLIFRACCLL
Consider `O=C(C1=C(c2ccccc2)C(=O)c2ccccc2C1=O)c1ccccc1`, for which the inhibition is 48.7%.

Regarding `Clc1cccc(-c2nnc3sc(-c4ccc5c(c4)OCO5)nn23)c1`, the inhibition was 9.8%.

`CCn1c(SCC(=O)N/N=C/c2ccc(C)o2)nnc1-c1ccc(C)cc1`: the inhibition is 0.6%.

In the case of `Fc1ccc(-c2nn3c(C4COc5ccccc5O4)nnc3s2)cc1` (configuration not stated), the inhibition was 7.6%.

For the compound `Oc1c(C(c2ccccc2Cl)N2CCCC2)ccc2cccnc12` (configuration not stated), the inhibition is 32.1%.

With `Cc1nnsc1SC(C)C(=O)O` (configuration not stated), the inhibition is 64.6% (active).

For the compound `C/C(=C\C(=O)O)C(=O)Nc1nccs1`, the inhibition is -3.3%.

On to `O=[N+]([O-])c1cc(-c2cnc3ccccc3n2)ccc1Oc1ccc(Cl)cc1`, for which the inhibition is 5.9%.

As to `O=C(Cc1csc(N2CCOCC2)n1)N/N=C/c1ccc(O)c(O)c1O`, the inhibition was 83.3% (active).

For the compound `CCCCN(C(=O)c1ccc(S(=O)(=O)N(C)C)cc1)c1nc2ccccc2s1`, the inhibition is 11.7%.

Turning to `CC(OC(=O)c1cccnc1Cl)C(=O)Nc1ccc2c(c1)OCCO2` (configuration not stated), the inhibition was -6.6%.

For `Nc1c(C(=O)N2CCCCC2)sc(=S)n1-c1ccccc1`, the inhibition was 57.7% (active).

As for `Cc1cccc(C)c1NC(=O)C1c2cccc[n+]2CC(=O)N1Cc1cccs1` (configuration not stated), the inhibition was -7.5%.

Regarding `C=C1N(C)c2cc([N+](=O)[O-])c(N)cc2C1(C)C`, the inhibition is 94% (active).

On to `CCOC(=O)C1=C(C)NC(=O)NC1c1c(C)nn(-c2ccccc2)c1Cl` (configuration not stated), for which the inhibition is 53.9% (active).

Regarding `Cc1ccc(N=C2NC(=O)c3cc([N+](=O)[O-])ccc32)cc1`, the inhibition was 14.1%.

With `CCOc1cc(-c2nc(-c3ccccc3)c(-c3cc([N+](=O)[O-])ccc3C)[nH]2)ccc1O`, the inhibition is 14.4%.

Regarding `CCCCNc1nc(=S)[nH]c2cc(OC)c(OC)cc12`, the inhibition is -4.5%.

With `Cc1ccc2c(c1)cc(CN(Cc1ccco1)C(=O)COc1ccccc1)c1nnnn12`, the inhibition is -0.9%.

For the compound `O=C1/C(=C/Nc2ccc3c(c2)OCO3)CCc2ccccc21`, the inhibition is 96.4% (active).

Regarding `COc1ccccc1NS(=O)(=O)c1cc(N)ccc1N1CCCCC1`, the inhibition is 67.5% (active).

`COc1ccc(Br)cc1C1CC(=O)N2CN(Cc3ccccc3)CSC2=C1C#N` (configuration not stated): the inhibition is 34.2%.

`O=C(NC1CCSC1=O)C1CCCCC1` (configuration not stated): the inhibition was -2.2%.

Take `Cn1c(Cc2ccccc2)nnc1SCC(=O)Nc1cccc(S(=O)(=O)NC2=NCCCCC2)c1`: the inhibition is 5%.

Take `O=C(CCN1CCN(c2ccccc2)CC1)N/N=C/c1ccc(O)c(O)c1O`: the inhibition was 57.4% (active).

On to `CC(C)(C)c1ccc(S(=O)(=O)O/N=C2/CCCCC2c2ccc([N+](=O)[O-])cc2[N+](=O)[O-])cc1` (configuration not stated), for which the inhibition is 7.7%.

On to `Cc1cc(C(=O)Nc2ccc(N3CCOCC3)cc2)c2ccccc2n1`, for which the inhibition was 6.1%.

As to `Cc1ccc(-n2c(=S)[nH]c3sc4c(c3c2=O)CCC4)cc1`, the inhibition was 2.3%.

With `Cc1ccc(C2NC(=O)NC3=C2CCc2ccccc23)cc1` (configuration not stated), the inhibition was 10.5%.

`COc1ccccc1NC(=O)Cc1csc(NC(=O)c2ccccc2)n1`: the inhibition is 5.9%.

For `COc1cccc(NC(=S)N2CCN(c3ccccn3)CC2)c1`, the inhibition is 12.3%.

For the compound `Cc1ccc(/C=C/C(=O)CCC(=O)O)cc1`, the inhibition was -0.7%.

As for `CC(Sc1nnc(COc2ccc([N+](=O)[O-])cc2)n1C)C(=O)O` (configuration not stated), the inhibition is 0.2%.

In the case of `Oc1ccc2ccccc2c1/C=N/c1nc2c(s1)CCCC2`, the inhibition was 45.8%.

Regarding `CCOC(=O)c1c(-c2cccs2)csc1N`, the inhibition was 51% (active).

With `Oc1ccc2ccccc2c1C=NC12CN3CCN(CN(C3)C1)C2`, the inhibition was 67.7% (active).

In the case of `O=C(CCCc1c[nH]c2ccccc12)NCC1COc2ccccc2O1` (configuration not stated), the inhibition is -0.7%.

`CN(C)CCN(Cc1cc2cc3c(cc2[nH]c1=O)OCO3)C(=S)NCc1ccco1`: the inhibition was 9.6%.

As to `O=C(/C=C/c1ccc(S(=O)(=O)N2CCOCC2)cc1)NC(=S)NCCCn1ccnc1`, the inhibition is -0.5%.

For the compound `CCOC(=O)C1=C(C)N[C@@]2(O)c3ccccc3C(=O)[C@@]12O`, the inhibition is 21%.

Turning to `CCNc1nc(OC)nc(SCC(=O)Nc2ccccc2)n1`, the inhibition is 7.3%.

Take `c1cc2c3c(cccc3c1)C(N1CCCCC1)=N2`: the inhibition is 33.9%.

`O=C(c1nn2c(C(F)(F)F)cc(-c3cccs3)nc2c1Cl)N1CCCc2ccccc21`: the inhibition is -11.4%.

Consider `CCOC(=O)NC(=O)/C(C#N)=C\c1ccccc1`, for which the inhibition is 52.6% (active).

Consider `N#Cc1c2ccc(OCC(N)=O)cc2n2ccccc12`, for which the inhibition was 65.3% (active).

In the case of `CC1(C)C(=O)OC(c2cccn2-c2ccc([N+](=O)[O-])cc2)C2(CCCCC2)C1=O` (configuration not stated), the inhibition was 6.1%.

For `O=C(Cn1cncn1)NCCCc1ccccc1`, the inhibition is 4.2%.

For `COc1ccccc1NS(=O)(=O)c1cc(NC(=O)c2ccc(=O)[nH]c2)ccc1N1CCOCC1`, the inhibition was 0.7%.

Consider `COc1ccc(S(=O)(=O)Nc2ccc(O)c(Sc3ncn[nH]3)c2)cc1`, for which the inhibition was 10.6%.

As for `COC(=O)c1sccc1NC(=O)CSc1ccccc1N`, the inhibition is 12.4%.

In the case of `O=C(C[n+]1cccc(CO)c1)Nc1nc2ccccc2s1`, the inhibition is -3.4%.

Regarding `O=c1oc2c(CN3CCOCC3)c(O)ccc2c2ccccc12`, the inhibition is 7.2%.

As to `Cc1ccc(CNC(=O)Cc2csc(Nc3nc(=S)[nH]c4ccccc34)n2)cc1`, the inhibition was -1.8%.

Regarding `O=C(CNS(=O)(=O)c1cccs1)Nc1ccc2c(c1)OCCO2`, the inhibition is 9.1%.

In the case of `CC1(C)CC(N2CCCC2)=CC(=[N+]2CCCCC2)C1`, the inhibition was 12.6%.

With `Cc1ncc(CO)c(/C=N/NC(=O)c2ccc(O)cc2)c1O`, the inhibition was 3.5%.

On to `COC(=O)c1ccc[n+](CC(=O)c2ccc(Br)cc2)c1`, for which the inhibition was -34.8%.

With `CCc1ccc(OCC(=O)NC(C)(C)C)cc1`, the inhibition was 2.4%.

For the compound `S=c1[nH]nc(C2CCCCC2)n1/N=C/c1ccco1`, the inhibition was -1.6%.

With `Nc1c2c(nc3ccc(Br)cc13)N(c1ccccc1)CC2`, the inhibition was 17%.

Take `Clc1ss/c(=N\c2ccccn2)c1Cl`: the inhibition is -30.7%.

With `Cc1ccc(NCCC(=O)c2cccc([N+](=O)[O-])c2)cc1`, the inhibition is 43.5%.

With `COc1ccc(C[C@H]2CN3C(=NC[C@@H]3C(C)C)N2CCNC(=O)CCC2CCCCC2)cc1`, the inhibition was 7.4%.

Regarding `COc1ccc(N(CC(=O)Nc2ccc3c(c2)OCO3)S(C)(=O)=O)c(OC)c1`, the inhibition was -4.4%.

On to `CCOC(=O)c1[nH]c2ccc(OC)cc2c1NC(=O)/C=C/c1ccc2c(c1)OCO2`, for which the inhibition was -2.7%.

In the case of `O=C(CNc1cccc2ccccc12)c1ccc([N+](=O)[O-])cc1`, the inhibition is 25.3%.

In the case of `O=C(Nc1ccc(S(=O)(=O)Nc2nccs2)cc1)c1cc(-c2ccccn2)nc2ccccc12`, the inhibition is -1.4%.

In the case of `COc1ccc(C(O)Cc2nc3ccccc3n2C)cc1OC` (configuration not stated), the inhibition was -8.6%.

With `O=C(NCCO)C1CCN(S(=O)(=O)c2ccc(F)cc2)CC1`, the inhibition is 10.2%.

Regarding `COc1ccc(-c2nc3ccccc3c(=O)n2NC(=S)N(C)C)cc1`, the inhibition is 57.4% (active).

Consider `CCCCn1c(Cc2ccccc2)nnc1SCC(=O)Nc1cc(C)on1`, for which the inhibition is 50.8% (active).

`Nc1[nH]c(=S)[nH]c(=O)c1-c1ccccc1`: the inhibition was 21.9%.

In the case of `CN1/C(=N\O)c2cccc3cccc1c23`, the inhibition was 5.7%.

On to `Cc1ccc(N=Cc2ccc(O)cc2O)cc1F`, for which the inhibition is 9.4%.

Regarding `Cc1cccc(N=C2NC(=O)c3cc([N+](=O)[O-])ccc32)c1`, the inhibition is -1.4%.

With `CCOc1ncccc1C(=O)Nc1nc(SC)ns1`, the inhibition was -7%.

Turning to `CCOC(=O)c1c(-c2ccncc2)csc1N`, the inhibition is 23.6%.

For `CC(Oc1ccccc1)C(=O)N1CCN=C1SCc1ccccc1` (configuration not stated), the inhibition was -6.4%.

For `O=C(O)CSc1nnc(Cn2nnc3ccccc32)n1CCc1ccccc1`, the inhibition is -12.5%.

For `Cc1ccccc1OCC(=O)N(Cc1ccc(N(C)C)cc1)C1CCS(=O)(=O)C1` (configuration not stated), the inhibition was 3.1%.

Take `Cc1cccc(-n2c3nc(=O)[nH]c(=O)c-3cc3c(C)nn(-c4ccccc4)c32)c1`: the inhibition was 6.4%.

Take `CC(=O)N1CCc2c(sc(NC(=O)c3ccc4c(c3)OCCO4)c2C#N)C1`: the inhibition is 18.2%.

Regarding `COC(=O)[C@@]1(Cc2ccc(OC)cc2)[C@H]2c3cc(C(=O)N4CCCC4)n(Cc4ccc(C)o4)c3C[C@H]2CN1C(=O)c1ccccc1`, the inhibition was 9.2%.

For `O=[N+]([O-])c1ccc(N2CCN(S(=O)(=O)c3ccc4ccccc4c3)CC2)cc1NCC1CCCO1` (configuration not stated), the inhibition was 5.7%.

Take `CCOc1ccc(NC(=S)Nc2cccc3cnccc23)cc1`: the inhibition was 64.9% (active).

In the case of `Cc1ccc(CN2CCN(/N=C/c3cccnc3)CC2)cc1`, the inhibition was 17.9%.

Consider `CCN(CC)C(=O)c1cn(C)c(=O)c2cc(OC)c(OC)cc12`, for which the inhibition was 12.6%.

Turning to `COc1ccc(/C=C(\CC(=O)O)c2nc3ccccc3o2)cc1`, the inhibition was -27.3%.

As for `Cc1cc2cc(CN(CC3CCCO3)C(=S)NCc3ccco3)c(=O)[nH]c2cc1C` (configuration not stated), the inhibition is 9%.

As to `C=CCn1c(NC(=O)c2ccco2)c(S(=O)(=O)c2ccccc2)c2nc3ccccc3nc21`, the inhibition was 7.1%.

As for `O=C(CN1C(=O)c2cccc3cccc(c23)C1=O)N1CCOCC1`, the inhibition was 24.7%.

For `Brc1ccc(N=Cc2ccccn2)cc1`, the inhibition was -9.1%.

In the case of `N#Cc1ccc(N=c2ssnc2Cl)cc1`, the inhibition was 81.2% (active).

Regarding `CC(=O)NC1C(=O)N=C(SCC(=O)Nc2sc3c(c2C#N)CCCCCC3)NC1=O` (configuration not stated), the inhibition was 66.1% (active).

For the compound `COc1ccc(N=Cc2c(O)ccc3ccccc23)cc1`, the inhibition is 37%.

In the case of `Cc1cc(C)cc(N2C(=O)c3nccnc3C2=O)c1`, the inhibition is 1.6%.

In the case of `COC(=O)C(C(=O)OC)c1ccc(-n2cccc2)cc1`, the inhibition is 11%.
